Experimental findings from PubChem BioAssay (Tox21) are described below.

For test [1], the target named is Acetylcholinesterase (Homo sapiens) (UniProt P22303). The test is described as follows: Acetylcholinesterase (AChE) small molecule antagonists: colormetric cell-based qHTS assay (AID 1347395). Note: nearly all actives have a fitted effect of over 30% in size. Note: potency is the fitted concentration of half-maximal effect. Put shortly: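 In this cell-based qHTS, attached SH-SY5Y cells were treated with test chemicals for 30 min, after which acetylthiocholine hydrolysis was followed by DTNB colour development over 90 min at 37 C.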
(In general: Quantitative high-throughput screening tests each substance at several concentrations.)

Test [2] shares this target. The test is described as follows: Acetylcholinesterase (AChE) small molecule antagonists: enzyme-based qHTS assay (AID 1347397). Note: nearly all actives have a fitted effect of over 55% in size. Note: potency is the fitted concentration of half-maximal effect. The following applies: Potency: AChE enzyme activity inhibition; outcome: AChE enzyme activity inhibition. The gist of the method:
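Compound or DMSO vehicle was pin-transferred onto recombinant human AChE (50 mU/mL as dispensed) and left 30 min at room temperature. Acetylthiocholine with DTNB then started the reaction, read colorimetrically 10 min later.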

Test [3] has the same target. In words: Acetylcholinesterase (AChE) small molecule antagonists: fluorescence cell-based qHTS assay (AID 1347398). Note: nearly all actives have a fitted effect of over 50% in size. Note: potency is the fitted concentration of half-maximal effect. The settings on record: Potency: AChE activity; outcome: AChE activity. Put shortly:
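Using neuroblastoma SH-SY5Y cells as the enzyme source, test chemicals are preincubated 30 min at 37 C; AChE-driven acetylthiocholine cleavage is then quantified by thiocholine-dependent Thiolite Green fluorescence after 40 min at room temperature.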

The target is the same in test [4]. In words: Acetylcholinesterase (AChE) small molecule antagonists: enzyme-based qHTS assay with human liver microsomes (AID 1347399). Note: nearly all actives have a fitted effect of over 60% in size. The following applies: Potency: qHTS inhibition; outcome: qHTS inhibition. The gist of the method: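 Recombinant human AChE (50 mU/mL in the enzyme mix) and human liver microsomes (0.25 mg/mL final) were preincubated with compound and NADPH (0.25 mg/mL final) for 30 min at 37 C. Acetylthiocholine/DTNB was then added; thiocholine was read colorimetrically after 10 min at room temperature.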

SMILES strings stand for the structures. Inconclusive results are not listed. More than one record can exist for a structure, and the calls need not agree. The source made the active and inactive calls. Calls come from the whole dose curve.
% is set by controls: 0 for no effect and ±100 for the full control effect.

Acetylcholinesterase (Homo sapiens), sequence (P22303 whole entry, looked up): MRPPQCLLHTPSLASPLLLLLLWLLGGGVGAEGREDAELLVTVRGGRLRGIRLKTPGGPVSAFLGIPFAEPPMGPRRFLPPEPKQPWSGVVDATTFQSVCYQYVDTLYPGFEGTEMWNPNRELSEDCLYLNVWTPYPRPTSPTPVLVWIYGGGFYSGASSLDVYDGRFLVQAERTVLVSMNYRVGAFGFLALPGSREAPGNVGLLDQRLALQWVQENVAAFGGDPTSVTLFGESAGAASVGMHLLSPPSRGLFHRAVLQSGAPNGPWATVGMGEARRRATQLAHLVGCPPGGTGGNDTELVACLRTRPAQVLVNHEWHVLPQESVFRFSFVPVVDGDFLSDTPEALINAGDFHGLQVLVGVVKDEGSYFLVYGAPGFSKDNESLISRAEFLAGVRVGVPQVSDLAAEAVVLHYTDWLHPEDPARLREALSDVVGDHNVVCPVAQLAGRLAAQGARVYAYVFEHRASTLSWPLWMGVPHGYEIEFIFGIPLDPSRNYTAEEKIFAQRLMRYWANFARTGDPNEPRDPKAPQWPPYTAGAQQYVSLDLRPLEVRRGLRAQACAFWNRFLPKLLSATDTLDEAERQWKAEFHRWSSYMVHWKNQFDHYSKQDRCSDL

For the compound `Cc1ccc(OC(=O)CC(C)C)cc1`, the Potency entry in test [1], in test [2], in test [3] and in test [4] was “inactive” throughout.
As to `CC[C@@H]([C@H](C)O)n1ncn(-c2ccc(N3CCN(c4ccc(OC[C@@H]5CO[C@@](Cn6cncn6)(c6ccc(F)cc6F)C5)cc4)CC3)cc2)c1=O`, the Potency result in test [1], in test [2], in test [3] and in test [4] was “inactive” each time.
Consider `CC(CO)(CO)CO`, for which the Potency entry in test [1], in test [2], in test [3] and in test [4] was “inactive” throughout.
On to `COC(=O)c1c(C)cc(O)c(C)c1O`, for which the Potency entry in test [1], in test [2], in test [3] and in test [4] was “inactive” throughout.
On to `Nc1ccc([N+](=O)[O-])c(N)c1`, for which the Potency entry in test [1], in test [2], in test [3] and in test [4] was “inactive” each time.
Regarding `C=CC(=O)OCC(C)OCC(C)OCC(C)OC(=O)C=C` (stereo not given), the Potency result in test [1], in test [2], in test [3] and in test [4] was “inactive” throughout.
As for `O=C1OC(=O)c2cc(-c3ccc4c(c3)C(=O)OC4=O)ccc21`, the Potency entry in test [1], in test [2], in test [3] and in test [4] was “inactive” each time.
Consider `COc1ccc(NC(C)=O)cc1`, for which the Potency entry in test [1], in test [2], in test [3] and in test [4] was “inactive” each time.
On to `CCC(=O)c1cccc(Cl)c1`, for which the Potency entry in test [1], in test [2], in test [3] and in test [4] was “inactive” in each case.
As to `CCCCN(CCN(CCCC)C(=O)N1CCOCC1)C(=O)N1CCOCC1`, the Potency result in test [1], in test [2], in test [3] and in test [4] was “inactive” each time.
For the compound `Nc1ccn([C@@H]2O[C@H](CO)[C@@H](O)C2O)c(=O)n1` (stereo not given in full), the Potency result in test [1], in test [2], in test [3] and in test [4] was “inactive” each time.
With `CC1(C)[C@H]2CC[C@]1(C)[C@H](O)C2`, the Potency result in test [1], in test [2], in test [3] and in test [4] was “inactive” each time.
`CCCCCCCCCCCCCC[n+]1ccccc1`: the figures for the Potency in test [1], in test [2] and in test [3] were 31.7 µM (active), 56.4 µM (active) and 20 µM (active), respectively. In addition, the Potency result in test [4] was “inactive”.
As for `C[C@H]1COc2c(C3(N)CC3)c(F)cc3c(=O)c(C(=O)O)cn1c23`, the Potency entry in test [1], in test [2], in test [3] and in test [4] was “inactive” throughout.
Take `c1ccc(SCCSc2ccccc2)cc1`: the Potency result in test [1], in test [2], in test [3] and in test [4] was “inactive” in each case.
For `CC(C)CCCCCCCOC(=O)c1ccc(C(=O)OCCCCCCCC(C)C)c(C(=O)OCCCCCCCC(C)C)c1`, the Potency entry in test [1], in test [2], in test [3] and in test [4] was “inactive” in each case.
For `Oc1ccc(C(c2ccc(O)cc2)C(Cl)(Cl)Cl)cc1`, the Potency entry in test [1], in test [2], in test [3] and in test [4] was “inactive” throughout.
Consider `CCCCCCCCS`, for which the Potency result in test [1], in test [2], in test [3] and in test [4] was “inactive” throughout.
As to `CC1CC(O)CC(C)(C)C1` (stereo not given), the Potency result in test [1], in test [2], in test [3] and in test [4] was “inactive” in each case.
Take `O=C(c1ccccc1)c1ccc2n1CCC2C(=O)O` (stereo not given): the Potency entry in test [1], in test [2], in test [3] and in test [4] was “inactive” each time.
Take `O=C(N/N=C/c1ccc([N+](=O)[O-])o1)c1ccc(O)cc1`: the Potency entry in test [1], in test [2], in test [3] and in test [4] was “inactive” in each case.
`O=[N+]([O-])c1ccccc1CCO`: the Potency entry in test [1], in test [2], in test [3] and in test [4] was “inactive” in each case.
Turning to `O=P(O)(OCc1ccccc1)OCc1ccccc1`, the Potency result in test [1], in test [2], in test [3] and in test [4] was “inactive” in each case.
As to `CCCCN(CCCC)C(=O)N(CCCC)CCCC`, the Potency entry in test [1], in test [2], in test [3] and in test [4] was “inactive” each time.
Take `CC(C)CCCCCCCOC(=O)CCCCC(=O)OCCCCCCCC(C)C`: the Potency entry in test [1], in test [2], in test [3] and in test [4] was “inactive” each time.
For the compound `Oc1ccccc1Cc1ccccc1O`, the Potency entry in test [1], in test [2], in test [3] and in test [4] was “inactive” throughout.
For `Cc1onc(-c2ccccc2)c1C(=O)Cl`, the Potency entry in test [1], in test [2], in test [3] and in test [4] was “inactive” throughout.
In the case of `C[C@](N)(Cc1ccc(O)cc1)C(=O)O`, the activity, negative = inhibition in test [1] is -0.0506% [at 10.5 µM] (inactive). For the same compound, the results for the activity change, negative = inhibition in test [2], in test [3] and in test [4] were 0.139% [at 10.5 µM] (inactive), 3.21% [at 10.5 µM] (inactive) and -2.1% [at 10.5 µM] (inactive), respectively.
Consider `COc1ccc(C(=O)/C(Br)=C\C(=O)O)cc1`, for which the Potency result in test [1], in test [2], in test [3] and in test [4] was “inactive” each time.
For the compound `NC(=O)C(=O)N/N=C/c1ccc([N+](=O)[O-])o1`, the Potency result in test [1], in test [2], in test [3] and in test [4] was “inactive” in each case.
On to `COc1ccc(CCO)cc1`, for which the Potency entry in test [1], in test [2], in test [3] and in test [4] was “inactive” each time.
For the compound `Nc1c(Cl)cc(Cl)cc1Cl`, the Potency entry in test [1], in test [2], in test [3] and in test [4] was “inactive” throughout.
Consider `O=C(O)c1ccc(C(=O)O)cc1`, for which the Potency result in test [1], in test [2], in test [3] and in test [4] was “inactive” throughout.
Consider `CC(=O)OCC(COC(C)=O)OC(C)=O`, for which the Potency entry in test [1], in test [2] and in test [4] was “inactive” in each case. The Potency in test [3] was 31.3 µM (active) and inactive.
Consider `CCC(=O)C1CC(C(C)C)CC=C1C` (stereo not given), for which the Potency result in test [1], in test [2], in test [3] and in test [4] was “inactive” in each case.
With `CC[C@H]1OC(=O)[C@H](C)[C@@H](O[C@H]2C[C@@](C)(OC)[C@@H](O)[C@H](C)O2)[C@H](C)[C@@H](O[C@@H]2O[C@H](C)C[C@H](N(C)C)[C@H]2O)[C@](C)(O)C[C@@H](C)C(=O)[C@H](C)[C@@H](O)[C@]1(C)O`, the Potency result in test [1], in test [2], in test [3] and in test [4] was “inactive” in each case.
As to `CCC(=O)OC(C)(C)C1CC=C(C)CC1` (stereo not given), the Potency result in test [1], in test [2], in test [3] and in test [4] was “inactive” in each case.
As for `O=C(O)Cc1ccccc1Nc1c(Cl)cccc1Cl`, the Potency result in test [1], in test [2], in test [3] and in test [4] was “inactive” each time.
Turning to `CCCCCOc1ccc(C2SC(=O)NC2=O)cc1OCC` (stereo not given), the Potency entry in test [1], in test [2], in test [3] and in test [4] was “inactive” throughout.
As to `c1ccc(CCNc2nc(-c3ccccc3)cs2)cc1`, the Potency entry in test [1], in test [2], in test [3] and in test [4] was “inactive” throughout.
As for `CC1(C)O[C@@H]2C[C@H]3[C@@H]4C[C@H](F)C5=CC(=O)C=C[C@]5(C)[C@@]4(F)[C@@H](O)C[C@]3(C)[C@]2(C(=O)CO)O1`, the Potency entry in test [1], in test [2], in test [3] and in test [4] was “inactive” each time.
On to `CC(=O)OCC(C)C`, for which the Potency result in test [1], in test [2], in test [3] and in test [4] was “inactive” in each case.
On to `CC(C[N+](C)(C)C)OC(N)=O` (stereo not given), for which the Potency result in test [1], in test [2], in test [3] and in test [4] was “inactive” each time.
With `O=C(O)CONC(=O)c1ccccc1`, the Potency result in test [1], in test [2], in test [3] and in test [4] was “inactive” in each case.
Take `CCN(CCC#N)c1ccc(N=Nc2ccc([N+](=O)[O-])cc2)cc1`: the Potency result in test [1], in test [2], in test [3] and in test [4] was “inactive” throughout.
For `Cc1ccccc1S(N)(=O)=O`, the Potency entry in test [1], in test [2], in test [3] and in test [4] was “inactive” throughout.
As for `CCCCCCCCCCCCCCCBr`, the Potency entry in test [1], in test [2], in test [3] and in test [4] was “inactive” each time.
Take `C=CC(O)CCCCC` (stereo not given): the Potency entry in test [1], in test [2], in test [3] and in test [4] was “inactive” in each case.
As for `CCCCC(O)/C=C(C)/C=C/C=C/C(=O)N1CCCC1=O` (stereo not given), the Potency result in test [1], in test [2], in test [3] and in test [4] was “inactive” throughout.
On to `O=[N+]([O-])c1ccc(CO)cc1`, for which the Potency entry in test [1], in test [2], in test [3] and in test [4] was “inactive” throughout.
On to `C=C(C)C(=O)O`, for which the Potency result in test [1], in test [2], in test [3] and in test [4] was “inactive” each time.
For the compound `CCn1cc(C(=O)O)c(=O)c2cnc(N3CCCC3)nc21`, in test [1], the activity, negative = inhibition was 2.45% [at 10.5 µM] (inactive). In addition, the activity change, negative = inhibition in test [2] is 0.534% [at 10.5 µM] (inactive); in test [3], 15.4% [at 10.5 µM] (inactive); in test [4] it was -1.77% [at 10.5 µM] (inactive).
Take `C=CCSSCCC`: the Potency entry in test [1], in test [2], in test [3] and in test [4] was “inactive” each time.
As for `O=C1CCc2ccccc2O1`, the Potency result in test [1], in test [2], in test [3] and in test [4] was “inactive” throughout.
As to `OCCOc1ccc(OCCO)cc1`, the Potency result in test [1], in test [2], in test [3] and in test [4] was “inactive” each time.
Take `OC1CCCCC1`: the Potency entry in test [1], in test [2], in test [3] and in test [4] was “inactive” each time.
Regarding `Cc1nc(C2CCCCC2)c(-c2ccc(S(N)(=O)=O)c(F)c2)o1`, the Potency entry in test [1], in test [2], in test [3] and in test [4] was “inactive” each time.
As to `O=C(O)c1snc(Cl)c1Cl`, the Potency entry in test [1], in test [2], in test [3] and in test [4] was “inactive” throughout.
As to `O=C(O)CCc1ccccc1`, the Potency entry in test [1], in test [2], in test [3] and in test [4] was “inactive” each time.
As for `CC(C)C[C@H](NC(=O)[C@H](CCc1ccccc1)NC(=O)CN1CCOCC1)C(=O)N[C@@H](Cc1ccccc1)C(=O)N[C@@H](CC(C)C)C(=O)[C@@]1(C)CO1`, the Potency result in test [1], in test [2], in test [3] and in test [4] was “inactive” throughout.
